In all, about 220,000 compounds went through this assay and about 16,000 (7.3%) were called active. Not shown: some 25% with an inconclusive outcome. The call rests on the fitted dose curve; in most records, active means well fitted inhibition curve with a large enough effect (not every such curve was filed as active); inconclusive means small, poorly fitted or top-dose-only effect, or another doubt; inactive means no such curve, though single readings can be large or run the other way. The entries come from a sample that favours actives as a whole.
molecular target: Aldehyde dehydrogenase 1A1 (Homo sapiens) (UniProt P00352); assay: qHTS Assay for Inhibitors of Aldehyde Dehydrogenase 1 (ALDH1A1); details: Purified ALDH1A1, NADH fluorescence, propionaldehyde substrate; series mostly up to 75.3 µM; activity, negative = inhibition: at the top concentration;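 on activity, negative = inhibition: plate controls were no enzyme wells and a reference inhibitor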
Potency means the concentration at half of the fitted maximal effect.

Sequence of Aldehyde dehydrogenase 1A1 (Homo sapiens) (P00352 whole entry, looked up): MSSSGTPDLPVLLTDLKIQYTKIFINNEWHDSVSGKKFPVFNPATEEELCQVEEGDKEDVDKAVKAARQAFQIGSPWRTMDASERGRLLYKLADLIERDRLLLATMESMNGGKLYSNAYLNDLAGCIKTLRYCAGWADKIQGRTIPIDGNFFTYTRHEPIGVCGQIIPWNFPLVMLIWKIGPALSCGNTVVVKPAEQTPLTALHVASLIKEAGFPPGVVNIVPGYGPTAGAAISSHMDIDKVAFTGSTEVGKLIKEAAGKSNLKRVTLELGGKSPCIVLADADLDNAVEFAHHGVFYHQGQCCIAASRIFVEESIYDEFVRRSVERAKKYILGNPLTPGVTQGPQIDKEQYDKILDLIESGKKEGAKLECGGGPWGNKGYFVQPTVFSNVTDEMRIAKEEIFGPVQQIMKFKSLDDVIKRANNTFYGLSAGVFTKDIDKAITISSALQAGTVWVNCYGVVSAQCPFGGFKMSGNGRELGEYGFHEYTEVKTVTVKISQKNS

activity, negative = inhibition, inactive:
O=C(NNC1=C(C(=O)C(F)(F)F)CCC1)c1ccncc1 -7.96%
CCOC(=O)COc1cc(O)c2c(=O)cc(-c3ccccc3)oc2c1 -1.95%
Cc1cc(C)c(NC(=O)C[N+](C)(C)CC(O)COc2cccc3ccccc23)c(C)c1 (centres undefined) -4.91%
Cc1ccc(C2=NN(C(=O)COc3ncnc4ccccc34)C(c3ccco3)C2)cc1 (centres undefined) 5.79%
COc1ccc(C(CCNCc2ccccc2F)c2ccc(F)cc2)cc1 (centres undefined) -5.1%
CCn1nc(C)c(CN2CCN(Cc3ccc(OC)c(C)c3C)C(CCO)C2)c1C (centres undefined) -0.693%
Cc1ccc(C(=O)N2CCCC(c3ccccc3)=N2)cc1 -7.82%
CC(=O)Nc1cccc(C(=O)Nc2nc(C)cs2)c1 -0.569%
S=C(NCCc1ccccc1)N1CCCCC1 -4.74%
O=C(NCC(=O)N(CC1CCCO1)C(C(=O)NC1CCCCC1)c1ccccc1)c1ccco1 (centres undefined) -5.06%
CC(C)C(=O)NCc1cc(-c2ccc(Cl)cc2)no1 14.5%
COc1ccc(N(CC(=O)NC2CCCC2)C(=O)CS(=O)CC(=O)Nc2ccc3c(c2)OCO3)cc1 (centres undefined) 16.1%
C=C(C)CSc1nc(N)c2c3c(sc2n1)CCC3 1.92%
Cc1ccc(SCc2cc(=O)[nH]c(N3CCCCC3)n2)cc1 3.1%
Cc1cc(C(=O)CC#N)c(C)n1-c1c(C)n(C)n(-c2ccccc2)c1=O 17.2%
COc1ccc(/C(=N\O)c2nccc3cc(OC)c(OC)cc23)cc1OC 14.1%
COc1ccc(CC2(CO)CCN(Cc3cnn(C)c3)CC2)cc1 13.9%
CC(C)(C)[C@H]1C=C(C(=O)NCc2ccccc2)O[C@@H](OCc2ccc(CO)cc2)C1 -0.163%
Cc1ccc(S(=O)(=O)N(C)CC(=O)NC2CCCC2)cc1 -2.42%
Cc1c(NC(=O)CSc2nnnn2-c2ccc(C(=O)O)cc2)c(=O)n(-c2ccccc2)n1C -1.93%
Cc1ccc(C(=O)NCCNC(=O)c2ccccc2)cc1 2.28%
CC(C)NC(=O)NC(=O)CSc1nnc(-c2ccccc2F)n1N 5.19%
Cc1cc(C)nc(NC(=O)C(C)N2C(=O)c3ccccc3C2=O)n1 (centres undefined) 1.42%
CCCOC(=O)c1ccc(N2C(=O)c3ccccc3C2=O)cc1 1.75%
C=CCNC(=O)COC(=O)CNC(=O)c1cc(Cl)cc([N+](=O)[O-])c1 -7.54%
O=C1CC(c2ccccc2)CC(O)=C1C=NCCN1CCOCC1 (centres undefined) -8.85%
O=C(N/N=C/c1ccco1)c1ccc(C(=O)N/N=C/c2ccco2)o1 -3.13%
CN(CCOc1ccccc1)Cc1nc2cc(Cl)ccc2c(=O)[nH]1 -4.61%
Cc1ccc(/C=N/NC(=O)CNC(=O)COc2ccccc2)o1 -8.24%
CCn1c(COc2c(C)cccc2C)nnc1SCc1nc2ccccc2c(=O)[nH]1 1.86%
O=C(CNS(=O)(=O)c1ccccc1)NCC(=O)OCc1ccccc1F -0.533%
CCCNC(=S)N1CCCC(c2nc3ccccc3[nH]2)C1 (centres undefined) 9.56%
COc1ccccc1-n1c(CNC(=O)c2ccccc2)nnc1SCC(=O)Nc1nnc(C)s1 -1.72%
COc1ccc(Cl)cc1N(CC(=O)N1CCCCC1)S(C)(=O)=O -4.02%
COc1ccc(NC(=O)COC(=O)CNC(=O)C2CCCCC2)cc1 9.02%
CC1(C)CC(=O)C(C2c3ccccc3S(=O)(=O)c3ccccc32)C(=O)C1 0.149%
CCC(=O)N1CCC(C(N)=O)(N2CCCCC2)CC1 4.55%
CCOc1ccccc1/C=N/NC(=O)CNC(=O)COc1ccccc1 -5.79%
CCCCN(C(=O)/C=C/c1ccco1)c1c(N)n(CC(C)C)c(=O)[nH]c1=O 3.6%
CCC(=O)c1ccc(OCC(O)Cn2nc(C)c(C(C)=O)c2C)cc1 (centres undefined) 6.23%
COc1ccc(NC(=O)CCNS(=O)(=O)c2ccc3c(c2)c(=O)n(C)c(=O)n3C)cc1OC 4.29%
COc1cccc(CNC(=O)CCC2CCCN(C(=O)c3cc(C)[nH]n3)C2)c1 (centres undefined) -5.25%
Nc1ccccc1Sc1ccc(C(F)(F)F)cc1[N+](=O)[O-] 1.57%
COc1ccc(/C(N)=N/OC(=O)CCCc2ccccc2)cc1 9.4%
Cc1ccc(CNC(=O)CC2Sc3ccccc3NC2=O)cc1 (centres undefined) 13.1%
O=C(Nc1ccc(Cl)cc1)/C(=C1\CCCN1)[N+](=O)[O-] 7.93%
CC(=O)Nc1ccc(S(=O)(=O)Nc2ccc(N3CCOCC3)c(F)c2)cc1 -1.53%
CCc1nnc(NC(=O)CSc2nc3ccccc3c(=O)n2CCCOC)s1 -2.48%
O=C1CSC(c2cccc(F)c2)N1c1ccc(O)cc1 (centres undefined) -0.489%
COC(=O)N/N=C/c1ccc(/C=N/NC(=O)OC)cc1 1.22%
Cc1ccc(N=Nc2c(C)[nH]n(-c3ccccc3)c2=O)cc1 -5.84%
CCCOc1ccc(N2C(=O)CC(N(CCc3ccc(S(N)(=O)=O)cc3)C(C)=O)C2=O)cc1 (centres undefined) -10.9%
Cc1cc(C)cc(OCC(=O)NCc2cc(C)nc3ccccc23)c1 -4.15%
C=CCc1cccc2cc(C(=O)Nc3ccc(NC(C)=O)cc3)c(=O)oc12 1.3%
Cc1nc(NC(=O)CN(C)S(=O)(=O)c2ccc(Cl)cc2)sc1C 3.59%

Potency, active:
Cc1ccc(/C=C(\C#N)C(=O)Nc2cccc3ncccc23)o1 8.91 µM
COc1cccc(Cn2c(=O)cnc3cncnc32)c1 2.51 µM
COC(=O)C(C)Sc1nc2c(c(=O)n(C)c(=O)n2C)n1Cc1cccc(C)c1 (centres undefined) 12.6 µM
O=C1COc2ccc(C(=O)COC(=O)C3CC(O)CN3S(=O)(=O)c3ccc(Cl)cc3)cc2N1 (centres undefined) 5.01 µM
Cc1c(C(=O)CN2CCOCC2)[nH]c2ccccc12 15 µM
O=C(NCCCn1ccnc1)C(=O)c1cn(CC(=O)N2CCCCCC2)c2ccccc12 14.1 µM
CC(C)C(C)(C#N)NC(=O)CSc1nc2scc(-c3ccccc3)c2c(=O)[nH]1 (centres undefined) 11.2 µM
Fc1ccc(Cn2nnnc2C(c2cccs2)N2CCCCCC2)cc1 (centres undefined) 7.94 µM
CC(=O)n1cc([C@@H]2C=C(C(=O)N3CCN(Cc4ccc5c(c4)OCO5)CC3)O[C@H](OCc3ccc(CO)cc3)C2)c2ccccc21 25.1 µM
CCOc1ccc(C(=O)NC(=S)Nc2ccc(N3CCOCC3)c(Cl)c2)cc1[N+](=O)[O-] 2.51 µM
CCn1c(CSc2ncccn2)nnc1SCC(=O)N1c2ccccc2CC1C (centres undefined) 25.1 µM
C=CCn1c(=O)c2ccccc2n2c(SCC(=O)N3CCCc4ccccc43)nnc12 4.47 µM
CN(C)/C=C1\C=C(c2ccccc2)OC1=O 10 µM
Cc1cc(-c2n[nH]c(=S)n2/N=C/C(Br)=C/c2ccccc2)n[nH]1 17.8 µM

Reference: PubChem BioAssay AID1030 (National Center for Advancing Translational Sciences (NCATS), 2008)
